Test results: article PMC5540273 (PLoS ONE, 2017)

system: PAK3; conditions: concentration: 1 μM, replicates: in singlicate; n = 1
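Note: KINOMEscan kinase panel screen.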

Compound | %Inh
COc1cc2ncn(-c3cc(OCC4CCCO4)c(C(N)=O)s3)c2cc1OC (stereo not drawn) [GSK204607] | 9%
COc1ccccc1-c1ccc2c(NC(=O)C3CC3)n[nH]c2n1 [SB-711239] | 7%
Cc1cccc(-c2cc(Nc3ccncc3)c3ccccc3n2)n1 [GSK223675] | 0%
COc1ccc(Nc2nccc(-c3cccc(NC(=O)c4cc5cc(F)ccc5[nH]4)c3)n2)cc1 [GSK1229782] | 13%
COc1ccc(Nc2nccc(NCCNC(=O)Nc3ccccc3F)n2)cc1 [GSK1379901] | 0%
NC(=O)c1nnc2ccccc2c1N | 5%
CC(C)(C)c1ccc(C(=O)Nc2cn3cc(Cl)ccc3n2)cc1 | 0%
COc1cccc(NC(=O)NC2CCN(c3ccnc(Nc4ccc(F)cc4)n3)C2)c1 (stereo not drawn) [GSK1379721] | 0%
Cc1ccc(-c2cc(-c3c[nH]nc3-c3ccccn3)ccn2)cc1 [GW684088] | 0%
Cc1cc(N2Cc3ccccc3C2)nc(Nc2ccc(S(=O)(=O)N3CCOCC3)cc2)n1.Cl [GSK1669917] | 0%
CC(C)(C)c1ccc(C(=O)Nc2cn3cc(-c4cccnc4)ccc3n2)cc1 | 51%
Cc1ccccc1-n1cnc2c(N)ncnc21 [SKF-97510] | 25%
Fc1cccc(COc2nnc(-c3ccc4c(c3)CCO4)o2)c1 | 16%
Cc1ccc(C(=O)Nc2ccc(Nc3ccnc4cc(-c5ccccn5)ccc34)cc2O)cc1.Cl [GW440146] | 14%
CS(=O)(=O)c1ccc(-c2c(-c3ncn[nH]3)sc(N3CCOCC3)c2C#N)cc1 | 6%
COc1cc2nccc(Nc3ccc(NC(=O)c4ccc(C)cc4)c(O)c3)c2cc1OC.Cl [GW440132] | 22%
COC(=O)c1c(-c2ccccc2)c2cc(OC)ccc2c(=O)n1Cc1ccccc1 | 44%

Compound | %Inh
O=C(O)COc1ncnc2cc(-c3ccc4[nH]ncc4c3)sc12 | 3%
COc1ccc(C2=C(Nc3cccc(C(=O)O)c3)C(=O)NC2=O)cc1 [SB-390765] | 0%
CCn1c(-c2ccccn2)nc2cnccc21 [SB-736398] | 31%
Cn1ccc2ncnc(Oc3ccc(Nc4nc5ccccc5[nH]4)cc3)c21 | 0%
O=C(Nc1n[nH]c2cc(-c3cccc(F)c3F)ccc12)C1CC1 [SB-733894] | 2%
Clc1cc(Cl)cc(Nc2ccnc(Nc3cc(Cl)cc(Cl)c3)n2)c1 [GSK175726] | 0%
Cc1cccc(-c2nc(Nc3ccncc3)c3ccccc3n2)n1 [GW855857] | 0%
CCCc1ccc(S(=O)(=O)NC2CCN(c3ccnc(Nc4ccc(F)cc4)n3)C2)cc1 (stereo not drawn) [GSK1379715] | 3%
COc1ccc(CNC(=O)NC2CCN(c3ccnc(Nc4cc(OC)c(OC)c(OC)c4)n3)C2)cc1 (stereo not drawn) [GSK1379748] | 0%
Cc1c(O)cccc1Nc1ccnc2ccc(C(F)(F)F)cc12.Cl [GW466413] | 1%
Cc1c(Cn2ccn3c(=O)cc(N4CCOCC4)nc23)cccc1C(F)(F)F [GSK2289044] | 13%
COC(=O)c1c(-c2ccccc2)c2cc(C(=O)O)ccc2c(=O)n1Cc1ccccc1 | 0%
Cl.c1ccc(-c2n[nH]cc2-c2ccnc(-c3ccc(CN4CCOCC4)cc3)c2)nc1 [GW776245] | 10%
Cc1cc(NCC(c2ccccc2)c2ccccc2)nc(NCc2ccc(C(F)(F)F)cc2)n1 [GW497681] | 0%
COc1cccc(-c2cc(-c3c[nH]nc3-c3ccccn3)ccn2)c1 [GW680338] | 9%
O=C(Nc1ccccc1)Nc1cccc(Oc2ccc3nccn3n2)c1 | 0%
Nc1ncnc2[nH]c(-c3ccccc3)nc12 [AH5015] | 100%

system: PAK4; conditions: concentration: 1 μM, replicates: in singlicate; n = 1

Compound | %Inh
COc1cc2ncn(-c3cc(OCC4CCCO4)c(C(N)=O)s3)c2cc1OC (stereo not drawn) [GSK204607] | 0%
COc1ccccc1-c1ccc2c(NC(=O)C3CC3)n[nH]c2n1 [SB-711239] | 12%
Cc1cccc(-c2cc(Nc3ccncc3)c3ccccc3n2)n1 [GSK223675] | 0%
COc1ccc(Nc2nccc(-c3cccc(NC(=O)c4cc5cc(F)ccc5[nH]4)c3)n2)cc1 [GSK1229782] | 22%
COc1ccc(Nc2nccc(NCCNC(=O)Nc3ccccc3F)n2)cc1 [GSK1379901] | 0%
CSc1nn2c(=O)cc(N3CCOCC3)nc2n1Cc1cccc(C(F)(F)F)c1C [GSK2363608] | 0%
NC(=O)c1nnc2ccccc2c1N | 0%
CC(C)(C)c1ccc(C(=O)Nc2cn3cc(Cl)ccc3n2)cc1 | 0%
COc1cccc(NC(=O)NC2CCN(c3ccnc(Nc4ccc(F)cc4)n3)C2)c1 (stereo not drawn) [GSK1379721] | 0%
Cc1ccc(-c2cc(-c3c[nH]nc3-c3ccccn3)ccn2)cc1 [GW684088] | 19%
Cc1cc(N2Cc3ccccc3C2)nc(Nc2ccc(S(=O)(=O)N3CCOCC3)cc2)n1.Cl [GSK1669917] | 0%
CC(C)(C)c1ccc(C(=O)Nc2cn3cc(-c4cccnc4)ccc3n2)cc1 | 24%
Cc1ccccc1-n1cnc2c(N)ncnc21 [SKF-97510] | 0%
Fc1cccc(COc2nnc(-c3ccc4c(c3)CCO4)o2)c1 | 15%
Cc1ccc(C(=O)Nc2ccc(Nc3ccnc4cc(-c5ccccn5)ccc34)cc2O)cc1.Cl [GW440146] | 0%
CS(=O)(=O)c1ccc(-c2c(-c3ncn[nH]3)sc(N3CCOCC3)c2C#N)cc1 | 5%
COc1cc2nccc(Nc3ccc(NC(=O)c4ccc(C)cc4)c(O)c3)c2cc1OC.Cl [GW440132] | 0%
COC(=O)c1c(-c2ccccc2)c2cc(OC)ccc2c(=O)n1Cc1ccccc1 | 9%

Compound | %Inh
O=C(O)COc1ncnc2cc(-c3ccc4[nH]ncc4c3)sc12 | 0%
COc1ccc(C2=C(Nc3cccc(C(=O)O)c3)C(=O)NC2=O)cc1 [SB-390765] | 0%
CCn1c(-c2ccccn2)nc2cnccc21 [SB-736398] | 0%
Cn1ccc2ncnc(Oc3ccc(Nc4nc5ccccc5[nH]4)cc3)c21 | 0%
O=C(Nc1n[nH]c2cc(-c3cccc(F)c3F)ccc12)C1CC1 [SB-733894] | 12%
Clc1cc(Cl)cc(Nc2ccnc(Nc3cc(Cl)cc(Cl)c3)n2)c1 [GSK175726] | 6%
Cc1cccc(-c2nc(Nc3ccncc3)c3ccccc3n2)n1 [GW855857] | 0%
CCCc1ccc(S(=O)(=O)NC2CCN(c3ccnc(Nc4ccc(F)cc4)n3)C2)cc1 (stereo not drawn) [GSK1379715] | 0%
COc1ccc(CNC(=O)NC2CCN(c3ccnc(Nc4cc(OC)c(OC)c(OC)c4)n3)C2)cc1 (stereo not drawn) [GSK1379748] | 0%
Cc1c(O)cccc1Nc1ccnc2ccc(C(F)(F)F)cc12.Cl [GW466413] | 0%
Cc1c(Cn2ccn3c(=O)cc(N4CCOCC4)nc23)cccc1C(F)(F)F [GSK2289044] | 0%
COC(=O)c1c(-c2ccccc2)c2cc(C(=O)O)ccc2c(=O)n1Cc1ccccc1 | 0%
Cl.c1ccc(-c2n[nH]cc2-c2ccnc(-c3ccc(CN4CCOCC4)cc3)c2)nc1 [GW776245] | 16%
Cc1cc(NCC(c2ccccc2)c2ccccc2)nc(NCc2ccc(C(F)(F)F)cc2)n1 [GW497681] | 0%
COc1cccc(-c2cc(-c3c[nH]nc3-c3ccccn3)ccn2)c1 [GW680338] | 9%
O=C(Nc1ccccc1)Nc1cccc(Oc2ccc3nccn3n2)c1 | 0%
Nc1ncnc2[nH]c(-c3ccccc3)nc12 [AH5015] | 0%
